# Assay results from PubChem BioAssay (NCATS).
# Inconclusive results are not listed. The source made the active and inactive calls. Calls follow the shape of the full dose curve; tested in HEK293 reporter line.
# Experiment: qHTS for Inhibitors of the Functional Ribonucleoprotein Complex (vRNP) of Lassa (LASV) Arenavirus: Viability assay - alamar blue signal for LASV Primary Screen (AID 1347083); also: nearly all actives have a fitted effect of over 80% in size
# Conditions: cell viability, alamar blue fluorescence (LASV minigenome counter-screen); series mostly up to 57.5 µM
# Potency is read from the fitted curve at half-maximal effect.
row,Structure (SMILES),Potency
1,CCN(CC)CCNC(=O)COc1ccc(Cl)cc1,inactive
2,CN[C@@H]1C[C@H]2O[C@@](C)([C@H]1OC)n1c3ccccc3c3c4c(c5c6ccccc6n2c5c31)C(=O)N[C@H]4O,0.355 µM (active)
3,O=C1NC(=O)[C@@H](c2cn3c4c(cccc24)CCC3)[C@H]1c1c[nH]c2ccccc12,2.17 µM (active)
4,COC1C(O)C(C)OC(OC2CCC3(C)C(CCC4C3C(O)CC3(C)C(C5=CC(=O)OC5)CCC43O)C2)C1O (stereo not given),0.251 µM (active)
5,O=c1[nH]c(=O)n([C@H]2C[C@@H](O)[C@@H](CO)O2)cc1F,5.44 µM (active)
6,CC(Cc1ccccc1)(NC(=O)CN)c1ccccc1 (stereo not given),inactive
7,CC[C@H]1OC(=O)[C@H](C)[C@@H](O[C@H]2C[C@@](C)(OC)[C@@H](O)[C@H](C)O2)[C@H](C)[C@@H](O[C@@H]2O[C@H](C)C[C@H](N(C)C)[C@H]2O)[C@](C)(O)C[C@H](C)C(=NOCOCCOC)[C@H](C)[C@@H](O)[C@]1(C)O,inactive
8,CC(=O)OCC(=O)[C@@]12N=C(C)O[C@H]1C[C@H]1[C@@H]3CCC4=CC(=O)C=C[C@]4(C)[C@@H]3[C@@H](O)C[C@@]12C,inactive
9,CC[n+]1c(/C=C/C=C2/N(C)c3ccccc3C2(C)C)sc2ccccc21,1.58 µM (active)
10,C[C@@H](Oc1ccc2[nH]nc(C=Cc3cnn(CCO)c3)c2c1)c1c(Cl)cncc1Cl,24.3 µM (active)
11,C[C@@H]1[C@H](O)[C@@H](C)C=CC=CC=CC=CC=CC=CC=C[C@H](O[C@@H]2O[C@H](C)[C@H](O)[C@H](N)[C@@H]2O)C[C@@H]2O[C@](O)(C[C@@H](O)C[C@@H](O)[C@H](O)CC[C@@H](O)C[C@@H](O)CC(=O)O[C@H]1C)C[C@H](O)[C@@H]2C(=O)O,10.9 µM (active)
12,O=C(c1ccc(F)c(F)c1Nc1ccc(I)cc1F)N1CC(O)([C@H]2CCCCN2)C1,8.63 µM (active)
13,Clc1ccc(C2(c3ccc(-c4cn[nH]c4)cc3)CCNCC2)cc1,5.44 µM (active)
14,CC(=CCOc1ccc2ccc(=O)oc2c1)C1=CC(=O)C(C)(C)O1,inactive
15,O=C(O)CO,inactive
16,O=C(C=Cc1ccc(CN(CCO)CCc2c[nH]c3ccccc23)cc1)NO,1.37 µM (active)
17,CCCCC1CCC(=O)O1 (stereo not given),inactive
18,CC(C=CC(=O)NO)=C[C@@H](C)C(=O)c1ccc(N(C)C)cc1,15.3 µM (active)
19,C=Cc1ncc(OC)c2c1[nH]c1ccccc12,inactive
20,O=C(O)CO.[NH2-].[NH2-].[Pt+2],inactive

row,Structure (SMILES),Potency
1,Cc1cnc(Nc2ccc(N3CCN(C)CC3)cc2)nc1Nc1cccc(S(=O)(=O)NC(C)(C)C)c1,3.85 µM (active)
2,Cc1nc(NC(=O)N2CCC[C@@H]2C(N)=O)sc1-c1ccnc(C(C)(C)C(F)(F)F)c1,10.9 µM (active)
3,O=C(OCCOCCO)c1ccccc1Nc1cccc(C(F)(F)F)c1,inactive
4,CC(=O)OCC(=O)[C@@]12OC(C)(C)O[C@H]1C[C@H]1[C@@H]3C[C@H](F)C4=CC(=O)C=C[C@]4(C)[C@@]3(F)[C@@H](O)C[C@@]12C,inactive
5,O=C1NC2C(=CC(O)C(O)C2O)c2cc3c(cc21)OCO3 (stereo not given),0.199 µM (active)
6,CC(=O)OC1CC2(O)C3CCC4CC(O)CCC4(C)C3CCC2(C)C1C1=CC(=O)OC1 (stereo not given),0.282 µM (active)
7,CCC1=C[C@@H]2CN(C1)Cc1c([nH]c3ccccc13)[C@@](C(=O)OC)(c1cc3c(cc1OC)N(C)[C@@H]1[C@@](O)(C(=O)OC)[C@H](OC(C)=O)[C@]4(CC)C=CCN5CC[C@]31[C@@H]54)C2,0.306 µM (active)
8,C=C1C(=O)O[C@@H]2C[C@@H](C)[C@@H]3C=CC(=O)[C@@]3(C)[C@@H](OC(C)=O)[C@H]12,4.47 µM (active)
9,Oc1cc(-c2nc(-c3ccccc3)[nH]c2-c2ccncc2)ccc1Cl,1.53 µM (active)
10,CNC1CCC(N(Cc2cccc(-c3ccncc3)c2)C(=O)c2sc3c(F)ccc(F)c3c2Cl)CC1 (stereo not given),7.69 µM (active)
11,COc1cc(C)ccc1O,inactive
12,C[C@H]1[C@H](O)O[C@@H]2O[C@@]3(C)CC[C@@H]4[C@H](C)CC[C@@H]1[C@@]24OO3,10 µM (active)
13,O=C(O)C=Cc1ccc(O)c(O)c1,43.2 µM (active)
14,CCCCCN=C(N)NN=Cc1c[nH]c2ccc(OC)cc12,6.11 µM (active)
15,C=C1CCC2[C@](C)(CO)[C@H](O)CC[C@@]2(C)[C@@H]1/C=C/C1=CCOC1=O (stereo not given in full),inactive
16,CC(C)C[C@@H]1NC(=O)[C@H](Cc2ccccc2)N(C)C(=O)[C@H](C)NC(=O)c2ccccc2NC(=O)[C@H](Cc2ccc(O)cc2)N(C)C1=O,8.91 µM (active)
17,C/C=C/c1ccc(OC(C)[C@@H](O)c2ccc(O)c(OC)c2)c(OC)c1 (stereo not given in full),inactive
18,COc1cc(C(=S)N2CCOCC2)cc(OC)c1OC,inactive
19,CCCCCCC/C=C/C=O,inactive
20,CO[C@H]1C[C@@H]2CC[C@@H](C)[C@@](O)(O2)C(=O)C(=O)N2CCCC[C@@H]2C(=O)O[C@H]([C@H](C)C[C@@H]2CC[C@H](OP(C)(C)=O)[C@H](OC)C2)CC(=O)[C@H](C)C=C(C)[C@@H](O)[C@@H](OC)C(=O)[C@H](C)C[C@H](C)C=CC=CC=C1C,0.0109 µM (active)
